In the supplement of paper PMC11006884:
Targets with a hit are over-represented here; the source holds about 6,500 in all. About 2% of all pairs of compound and target were hits. Unmarked numbers belong to inactive results.

Compound: COC(=O)C#Cc1ccccc1 [methyl 3-phenylpropiolate]
Assay: log2 ratio of iodoacetamide-alkyne labeling of the cysteine site, DMSO over compound (competition); higher = stronger covalent engagement of the cysteine by the compound, active = 1 or more
Details: 500 µM; treatment time 1 h; system: HEK293T cell lysate
Procedure, shortened: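 Three replicates, each with duplicate channels, were prepared from HEK293T lysate (2 mg/mL) treated with vehicle or electrophile at 500 µM for 1 h at ambient temperature. Iodoacetamide alkyne was then applied for 1 h, and samples were clicked to sCIP-TMT reagents, pooled, trypsin-digested overnight at 37 °C, enriched on streptavidin, acid-eluted and analysed on Orbitrap Eclipse LC-MS/MS with FAIMS, with FragPipe quantification. The log2 competition ratio per cysteine is the mean control-channel divided by the mean compound-channel reporter intensity. Cysteines quantified in only one replicate were left out.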

UniProt O60232_C56
log2 ratio of iodoacetamide-alkyne labeling: 0.126

UniProt A0MZ66_C565
log2 ratio of iodoacetamide-alkyne labeling: 0.734

POLRMT C119 (UniProt O00411)
log2 ratio of iodoacetamide-alkyne labeling: 1.22 (active)

PGP C297 (UniProt A6NDG6)
Sequence of UniProt A6NDG6 (A6NDG6 whole entry, looked up): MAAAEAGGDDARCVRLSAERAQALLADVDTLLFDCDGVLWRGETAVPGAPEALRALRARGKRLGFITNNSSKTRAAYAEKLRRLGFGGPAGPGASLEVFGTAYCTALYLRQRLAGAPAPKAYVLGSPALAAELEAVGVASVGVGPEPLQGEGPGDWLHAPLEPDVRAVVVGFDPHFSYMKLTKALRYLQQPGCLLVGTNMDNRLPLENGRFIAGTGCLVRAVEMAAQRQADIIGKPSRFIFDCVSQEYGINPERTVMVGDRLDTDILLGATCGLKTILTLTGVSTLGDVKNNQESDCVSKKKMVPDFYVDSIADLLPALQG
log2 ratio of iodoacetamide-alkyne labeling: 1.17 (active)

KATNA1 C491 (UniProt O75449)
log2 ratio of iodoacetamide-alkyne labeling: 0.112

SIVA1 C6 (UniProt O15304)
log2 ratio of iodoacetamide-alkyne labeling: 1.88 (active)

RPP40 C49 (UniProt O75818)
log2 ratio of iodoacetamide-alkyne labeling: 0.0974

FANCG C417 (UniProt O15287)
log2 ratio of iodoacetamide-alkyne labeling: 0.36

VPS4B C240 (UniProt O75351)
Sequence of UniProt O75351 (O75351 whole entry): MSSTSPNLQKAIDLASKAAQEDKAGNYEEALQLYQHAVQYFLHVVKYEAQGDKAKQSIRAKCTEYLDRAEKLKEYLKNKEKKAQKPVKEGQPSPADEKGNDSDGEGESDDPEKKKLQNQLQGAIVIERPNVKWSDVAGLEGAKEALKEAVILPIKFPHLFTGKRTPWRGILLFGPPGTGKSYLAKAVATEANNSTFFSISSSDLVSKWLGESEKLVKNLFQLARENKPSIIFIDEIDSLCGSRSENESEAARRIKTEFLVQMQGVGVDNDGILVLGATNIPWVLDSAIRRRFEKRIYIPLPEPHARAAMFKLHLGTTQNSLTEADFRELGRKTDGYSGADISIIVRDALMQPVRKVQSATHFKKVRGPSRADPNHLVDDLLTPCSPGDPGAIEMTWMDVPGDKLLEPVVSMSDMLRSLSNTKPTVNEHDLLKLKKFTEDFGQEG
log2 ratio of iodoacetamide-alkyne labeling: 0.188

PRPF4 C237 (UniProt O43172)
log2 ratio of iodoacetamide-alkyne labeling: 1.42 (active)

IGF2BP3 C546 (UniProt O00425)
log2 ratio of iodoacetamide-alkyne labeling: 0.284

TIPRL C87 (UniProt O75663)
Sequence of UniProt O75663 (O75663 whole entry, looked up): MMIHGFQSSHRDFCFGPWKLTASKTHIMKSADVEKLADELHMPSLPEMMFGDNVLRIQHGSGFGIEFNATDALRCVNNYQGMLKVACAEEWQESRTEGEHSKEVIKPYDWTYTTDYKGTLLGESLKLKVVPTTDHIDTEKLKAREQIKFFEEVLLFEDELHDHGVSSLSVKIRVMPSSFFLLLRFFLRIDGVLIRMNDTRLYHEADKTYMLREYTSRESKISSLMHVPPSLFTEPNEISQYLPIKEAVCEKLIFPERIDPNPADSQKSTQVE
log2 ratio of iodoacetamide-alkyne labeling: 1.32 (active)

CD3EAP C107 (UniProt O15446)
log2 ratio of iodoacetamide-alkyne labeling: 0.723

PRKRA C106 (UniProt O75569)
log2 ratio of iodoacetamide-alkyne labeling: 1.07 (active)

PPFIA2 C143 (UniProt O75334)
log2 ratio of iodoacetamide-alkyne labeling: -0.214

NVL C550 (UniProt O15381)
log2 ratio of iodoacetamide-alkyne labeling: -0.302

ARHGEF11 C1500 (UniProt O15085)
log2 ratio of iodoacetamide-alkyne labeling: 0.0286

EIF3G C139 (UniProt O75821)
log2 ratio of iodoacetamide-alkyne labeling: 0.259

ARHGEF11 C1166 (UniProt O15085)
log2 ratio of iodoacetamide-alkyne labeling: 0.618

RIPK2 C414 (UniProt O43353)
log2 ratio of iodoacetamide-alkyne labeling: 1.35 (active)

OFD1 C581 (UniProt O75665)
log2 ratio of iodoacetamide-alkyne labeling: 0.478

EIF3D C437 (UniProt O15371)
log2 ratio of iodoacetamide-alkyne labeling: -0.116

EXOC5 C111 (UniProt O00471)
log2 ratio of iodoacetamide-alkyne labeling: 0.297

POLRMT C925 (UniProt O00411)
log2 ratio of iodoacetamide-alkyne labeling: -0.0567

UniProt O75528_C7
log2 ratio of iodoacetamide-alkyne labeling: 1.05 (active)

PGRMC2 C159 (UniProt O15173)
log2 ratio of iodoacetamide-alkyne labeling: 0.159

UniProt O00567_C52
log2 ratio of iodoacetamide-alkyne labeling: 0.482

TRIM24 C81 (UniProt O15164)
Sequence of UniProt O15164 (O15164 whole entry, looked up): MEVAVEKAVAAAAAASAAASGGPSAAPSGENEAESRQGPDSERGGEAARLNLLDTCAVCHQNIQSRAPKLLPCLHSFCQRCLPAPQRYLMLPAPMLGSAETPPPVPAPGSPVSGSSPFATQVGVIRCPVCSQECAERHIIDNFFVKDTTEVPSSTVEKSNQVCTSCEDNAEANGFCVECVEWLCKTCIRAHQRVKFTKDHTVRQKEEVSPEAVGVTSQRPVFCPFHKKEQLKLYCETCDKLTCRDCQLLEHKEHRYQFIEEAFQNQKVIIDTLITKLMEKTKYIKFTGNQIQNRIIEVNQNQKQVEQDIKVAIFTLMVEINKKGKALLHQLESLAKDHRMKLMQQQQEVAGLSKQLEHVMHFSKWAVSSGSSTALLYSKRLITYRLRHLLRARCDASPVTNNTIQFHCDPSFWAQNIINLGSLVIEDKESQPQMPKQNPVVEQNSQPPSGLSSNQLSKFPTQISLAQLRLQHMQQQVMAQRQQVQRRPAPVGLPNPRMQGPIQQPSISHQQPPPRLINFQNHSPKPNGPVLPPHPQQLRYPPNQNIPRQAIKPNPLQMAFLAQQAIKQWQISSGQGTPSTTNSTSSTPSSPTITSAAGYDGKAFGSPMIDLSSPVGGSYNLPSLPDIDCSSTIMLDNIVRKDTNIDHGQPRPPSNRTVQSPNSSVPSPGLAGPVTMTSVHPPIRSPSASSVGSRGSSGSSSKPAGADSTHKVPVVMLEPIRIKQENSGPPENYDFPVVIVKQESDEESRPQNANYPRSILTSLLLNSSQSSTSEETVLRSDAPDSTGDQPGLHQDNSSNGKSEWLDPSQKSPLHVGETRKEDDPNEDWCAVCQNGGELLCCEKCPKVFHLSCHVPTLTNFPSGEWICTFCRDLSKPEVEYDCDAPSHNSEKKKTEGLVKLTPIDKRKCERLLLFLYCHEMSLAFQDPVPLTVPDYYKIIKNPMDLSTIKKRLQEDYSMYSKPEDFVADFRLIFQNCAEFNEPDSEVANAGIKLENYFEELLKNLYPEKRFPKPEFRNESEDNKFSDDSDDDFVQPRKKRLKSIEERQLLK
log2 ratio of iodoacetamide-alkyne labeling: 0.0661

SF3B1 C1035 (UniProt O75533)
log2 ratio of iodoacetamide-alkyne labeling: 0.375

TMEM189 C22 (UniProt A5PLL7)
Sequence of UniProt A5PLL7 (A5PLL7 whole entry, looked up): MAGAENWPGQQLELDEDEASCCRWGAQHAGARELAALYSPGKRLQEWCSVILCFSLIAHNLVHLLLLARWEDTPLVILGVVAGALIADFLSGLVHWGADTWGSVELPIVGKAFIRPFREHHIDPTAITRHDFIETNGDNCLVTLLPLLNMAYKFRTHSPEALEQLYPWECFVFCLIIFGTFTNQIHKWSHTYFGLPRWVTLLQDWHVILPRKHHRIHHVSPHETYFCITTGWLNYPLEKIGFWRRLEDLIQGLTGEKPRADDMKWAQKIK
log2 ratio of iodoacetamide-alkyne labeling: 1.52 (active)

SF3B1 C677 (UniProt O75533)
log2 ratio of iodoacetamide-alkyne labeling: 0.316

XPO1 C164 (UniProt O14980)
Sequence of UniProt O14980 (O14980 whole entry, looked up): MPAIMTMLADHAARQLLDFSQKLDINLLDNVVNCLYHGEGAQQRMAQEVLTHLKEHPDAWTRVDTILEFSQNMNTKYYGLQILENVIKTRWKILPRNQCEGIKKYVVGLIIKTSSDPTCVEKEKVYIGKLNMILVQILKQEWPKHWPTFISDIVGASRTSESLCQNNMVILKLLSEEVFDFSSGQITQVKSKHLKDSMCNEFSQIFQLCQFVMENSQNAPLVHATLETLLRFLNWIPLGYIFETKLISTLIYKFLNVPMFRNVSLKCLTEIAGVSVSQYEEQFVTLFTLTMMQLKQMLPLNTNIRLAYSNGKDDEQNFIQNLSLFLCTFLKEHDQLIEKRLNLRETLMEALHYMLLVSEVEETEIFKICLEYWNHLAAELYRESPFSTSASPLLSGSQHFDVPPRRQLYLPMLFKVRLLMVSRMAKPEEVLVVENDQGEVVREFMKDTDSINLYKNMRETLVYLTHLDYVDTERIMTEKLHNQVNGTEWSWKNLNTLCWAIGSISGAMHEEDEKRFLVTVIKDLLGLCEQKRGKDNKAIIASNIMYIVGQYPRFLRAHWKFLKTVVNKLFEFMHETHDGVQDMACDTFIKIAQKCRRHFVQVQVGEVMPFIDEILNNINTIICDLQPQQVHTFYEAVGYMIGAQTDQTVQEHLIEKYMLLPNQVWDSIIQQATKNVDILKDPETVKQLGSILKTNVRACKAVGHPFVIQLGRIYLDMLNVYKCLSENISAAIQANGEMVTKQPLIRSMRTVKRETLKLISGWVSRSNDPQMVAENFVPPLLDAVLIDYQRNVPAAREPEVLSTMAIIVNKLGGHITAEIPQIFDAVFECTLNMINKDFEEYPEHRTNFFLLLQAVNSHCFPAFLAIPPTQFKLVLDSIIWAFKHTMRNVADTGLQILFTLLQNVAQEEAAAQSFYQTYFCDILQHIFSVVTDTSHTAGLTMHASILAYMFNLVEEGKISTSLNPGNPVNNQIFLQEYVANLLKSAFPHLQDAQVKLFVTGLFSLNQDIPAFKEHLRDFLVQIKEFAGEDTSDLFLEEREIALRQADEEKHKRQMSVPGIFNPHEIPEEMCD
log2 ratio of iodoacetamide-alkyne labeling: -0.00596

EPB41L2 C424 (UniProt O43491)
log2 ratio of iodoacetamide-alkyne labeling: 0.17

NPM3 C105 (UniProt O75607)
Sequence of UniProt O75607 (O75607 whole entry, looked up): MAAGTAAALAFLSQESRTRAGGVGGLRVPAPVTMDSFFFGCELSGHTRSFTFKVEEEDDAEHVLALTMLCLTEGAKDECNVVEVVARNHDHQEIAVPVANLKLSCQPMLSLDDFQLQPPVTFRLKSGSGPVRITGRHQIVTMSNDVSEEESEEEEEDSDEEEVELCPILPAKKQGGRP
log2 ratio of iodoacetamide-alkyne labeling: 0.636

NKRF C37 (UniProt O15226)
Sequence of UniProt O15226 (O15226 whole entry, looked up): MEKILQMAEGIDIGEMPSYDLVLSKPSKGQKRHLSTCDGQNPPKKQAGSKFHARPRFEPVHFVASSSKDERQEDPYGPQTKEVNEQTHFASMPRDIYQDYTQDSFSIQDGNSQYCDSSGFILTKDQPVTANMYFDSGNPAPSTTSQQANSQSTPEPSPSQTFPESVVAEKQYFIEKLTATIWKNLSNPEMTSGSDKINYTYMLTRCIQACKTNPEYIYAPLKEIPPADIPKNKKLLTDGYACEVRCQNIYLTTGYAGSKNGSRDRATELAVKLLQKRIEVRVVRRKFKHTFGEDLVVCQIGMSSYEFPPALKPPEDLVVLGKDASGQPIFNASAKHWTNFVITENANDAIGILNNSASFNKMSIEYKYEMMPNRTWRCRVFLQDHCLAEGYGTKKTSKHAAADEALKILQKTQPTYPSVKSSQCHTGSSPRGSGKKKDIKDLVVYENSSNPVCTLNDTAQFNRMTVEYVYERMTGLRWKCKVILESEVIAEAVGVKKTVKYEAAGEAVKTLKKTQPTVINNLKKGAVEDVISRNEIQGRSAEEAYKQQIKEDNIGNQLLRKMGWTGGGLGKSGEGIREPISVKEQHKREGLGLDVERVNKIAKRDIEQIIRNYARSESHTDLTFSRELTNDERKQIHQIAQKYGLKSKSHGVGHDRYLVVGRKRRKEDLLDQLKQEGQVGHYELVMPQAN
log2 ratio of iodoacetamide-alkyne labeling: 1.02 (active)

PJA2 C224 (UniProt O43164)
Sequence of UniProt O43164 (O43164 whole entry): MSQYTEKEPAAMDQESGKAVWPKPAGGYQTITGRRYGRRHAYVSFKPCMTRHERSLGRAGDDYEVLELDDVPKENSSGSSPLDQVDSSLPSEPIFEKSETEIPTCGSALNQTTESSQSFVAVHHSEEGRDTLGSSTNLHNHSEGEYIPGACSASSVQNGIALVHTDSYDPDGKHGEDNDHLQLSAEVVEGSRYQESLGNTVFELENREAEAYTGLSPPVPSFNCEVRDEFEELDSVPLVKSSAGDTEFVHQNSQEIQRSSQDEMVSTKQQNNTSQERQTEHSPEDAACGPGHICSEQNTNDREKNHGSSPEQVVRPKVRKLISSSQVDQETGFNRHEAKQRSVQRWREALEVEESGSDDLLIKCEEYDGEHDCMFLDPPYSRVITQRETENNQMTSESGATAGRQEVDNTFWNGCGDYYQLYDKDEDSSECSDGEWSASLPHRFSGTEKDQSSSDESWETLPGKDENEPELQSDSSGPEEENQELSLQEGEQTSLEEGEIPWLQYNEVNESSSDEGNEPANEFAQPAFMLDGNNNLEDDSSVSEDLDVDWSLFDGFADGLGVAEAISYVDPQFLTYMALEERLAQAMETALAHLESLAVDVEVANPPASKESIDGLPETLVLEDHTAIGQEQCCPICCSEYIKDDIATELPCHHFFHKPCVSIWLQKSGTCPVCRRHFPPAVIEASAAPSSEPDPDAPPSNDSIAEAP
log2 ratio of iodoacetamide-alkyne labeling: 0.22

NVL C391 (UniProt O15381)
log2 ratio of iodoacetamide-alkyne labeling: 0.0922

NVL C626 (UniProt O15381)
log2 ratio of iodoacetamide-alkyne labeling: 0.651

UniProt O00567_C211
log2 ratio of iodoacetamide-alkyne labeling: 1.14 (active)
